Source: the OligoGym collection

Biological target: SHOC2
Test: pooled miR-30 sensor sort-seq; sequence = guide strand
Details: shRNA
Note: reference of the scale not given here.

Row | Sequence | sensor-assay potency score (higher = more potent)
1 | TCCAACTCTCTTAACTTCCTAA | -0.798
2 | TTTGTTCTCTTCTAGATCCAAC | -0.823
3 | TATCTAACTATACTACCTCTGT | -0.264
4 | TTTGATCGTATTGTCAACTGAA | 0.487
5 | TATATCTAACTATACTACCTCT | -0.42
6 | TGAATTTTCACTTAGAGCCAGT | -0.612
7 | TATGTGTATAGATCTCTTGGAT | -0.313
8 | TTGATTGTGAGCTACATCCAGC | -0.412
9 | TTACTTAATACTTTTGCTCTGG | 0.139
10 | TTCTCTTCTAGATCCAACTCTC | -0.213
11 | TTGTGAGCTACATCCAGCGTAA | 0.0478
12 | TTGATCGTATTGTCAACTGAAA | -1.19

Biological target: SHOX2
Test: as above
Details: shRNA

Row | Sequence | sensor-assay potency score (higher = more potent)
13 | TCCAGGGTGAAATTGGTCCGAC | -1.19
14 | TATGAGAACACCTTTATGGAGT | -0.114
15 | TTTGAAACCAAACCTGCACTCG | -0.285
16 | TTCTATGCAAGAGTCCATCGTT | 0.114
17 | TTCTACATTTAGCTCTTCGATT | -0.898
18 | TACATTTAGCTCTTCGATTTTG | -1.22
19 | TTTATGGAGTTGATTTTCTTGT | -0.402
20 | TTTCTACATTTAGCTCTTCGAT | -1.28
21 | TTGCGATCTTTCAGCTCCGGGG | -1.14
22 | TTCTTGCTGGTGGTCTTGGCGG | -1.37
23 | TTTTCTTGTTTTCTACATTTAG | -1.51
24 | TTTGCGATCTTTCAGCTCCGGG | -1.2

Biological target: SHROOM4
Test: as above
Details: shRNA

Row | Sequence | sensor-assay potency score (higher = more potent)
25 | TAGCTTGACAAGTCCAGTGCTG | -0.0975
26 | TATCAGTACCAACTTCTCCTGG | -0.376
27 | TAGTGGTTGAAGAACAGTCCGT | -0.287
28 | TTCATCTTGACAAAGTGCTGGT | 0.618
29 | TTTGCTTGCAAAACATTCTGAG | 0.464
30 | TTTCTGAACTGAAATACTGGGG | -0.0667
31 | TTGAAGAGCTTGTCTCTGGGGC | 0.543
32 | TAGAGCTCCTTGAACACTGCAG | 0.417
33 | TTGCTTGCAAAACATTCTGAGT | -1.21
34 | TTATTCGTCCCTCTAAGCCTGT | -0.267
35 | TTTCATCTTGACAAAGTGCTGG | 0.237
36 | TTGAAGAACAGTCCGTGGCTTG | -0.301

Biological target: SIAE
Test: as above
Details: shRNA

Row | Sequence | sensor-assay potency score (higher = more potent)
37 | TTATTTTCTCCAAAGTCTGTTG | -0.694
38 | TAGACAACTCCCTTGTAGCATT | -0.9
39 | TAACACAGTCATCTGCATGTTA | -0.177
